In PubChem BioAssay (NCI) one finds growth data, which are given here for eight compounds.

About 83,000 compounds went through this panel and 20% of them were active in at least one assay; those are over-represented in the sample as a whole.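 In brief: 96-well plates, 48 h treatment, single concentration, percent growth endpoint.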 A number with no mark means an inactive call. Calls of active or inactive are those of the source. Rule for the calls: active = growth percent below 10; inactive = the rest.

Test systems include NCI-H23 lung; NCI-H226 lung; NCI-H322M lung; NCI-H460 lung; HOP-92 NSCLC; NCI-H522 lung; A549/ATCC NSCLC; 786-0 renal; COLO 205 colon; DU-145 prostate; K-562 leukemia; MALME-3M melanoma; MDA-MB-231 breast; RXF 393 renal; SF-268 CNS; SF-295 CNS; SF-539 CNS; UACC-257 melanoma; M14 melanoma; HOP-62 NSCLC.
Experiment in all cases: NCI-60 one-dose screen, 48 h (100 = growth as untreated, 0 = no growth, -100 = all killed)
What all share (settings): 10 µM unless noted

As for `Cn1cc(C(=O)C[n+]2ccccc2)c2ccccc21`, the growth with NCI-H23 lung was 91.7%; with NCI-H226 lung, 99.1%; with NCI-H322M lung it was 104%; with NCI-H460 lung, 107%; in the test with HOP-92 NSCLC it was 92.1%; in the test with NCI-H522 lung it was 96.9%. Besides, the growth is 102% in the test with A549/ATCC NSCLC; 97.4% in the test on 786-0 renal; 101% in the test on COLO 205 colon; 109% with DU-145 prostate; 106% with K-562 leukemia; 96.7% in the test with MALME-3M melanoma. Further, the growth in the test with MDA-MB-231 breast is 100%; with RXF 393 renal it was 99.6%; in the test on SF-268 CNS, 94.7%; in the test with SF-295 CNS it was 102%; with SF-539 CNS, 89.6%; with UACC-257 melanoma, 111%. Further, the growth in the test on M14 melanoma is 99.2%.

Regarding `COc1ccc2c(c1)c(-c1nc(-c3c[nH]c4ncccc34)cs1)cn2CCCCN1CCOCC1`, the growth is 69.9% in the test on NCI-H23 lung; 70.3% in the test on NCI-H226 lung; 57.2% in the test with NCI-H322M lung; 4.29% (active) with NCI-H460 lung; 43% with HOP-92 NSCLC; 39.9% in the test on NCI-H522 lung. In addition, the growth in the test on A549/ATCC NSCLC is 49.7%; in the test with 786-0 renal, -43.7% (active); with COLO 205 colon, -100% (active); in the test with DU-145 prostate, 48.9%; in the test with K-562 leukemia it was -65.2% (active); in the test on MALME-3M melanoma, -66.7% (active). The growth was 23.4% with MDA-MB-231 breast; 31.9% in the test with RXF 393 renal; 52.4% in the test on SF-268 CNS; 13.1% in the test on SF-295 CNS; 49.3% in the test with SF-539 CNS; 79.5% in the test on UACC-257 melanoma.

Regarding `CC1=C2[C@H]3OC(=O)[C@@H](C)[C@@H]3CC[C@@]2(C)C=CC1=O`, the growth was 54.5% in the test on NCI-H23 lung; 92% with NCI-H226 lung; 85.8% with NCI-H322M lung; 111% with HOP-62 NSCLC; 116% in the test with NCI-H460 lung; 123% in the test with NCI-H522 lung. Further, the growth with 786-0 renal was 106%; in the test on COLO 205 colon it was 96.7%; with DU-145 prostate, 109%; in the test with K-562 leukemia it was 110%; in the test with MALME-3M melanoma, 87.3%; in the test with MDA-MB-231 breast, 112%. The growth with SF-268 CNS is 107%; in the test with SF-295 CNS, 106%; in the test with SF-539 CNS, 83.3%; in the test on M14 melanoma it was 120%.

Take `O=[N+]([O-])c1cc(Br)c(O)c(Br)c1`: the growth was 101% in the test on NCI-H23 lung; 93.5% in the test with NCI-H226 lung; 105% in the test with NCI-H322M lung; 96.9% with HOP-62 NSCLC; 107% in the test with NCI-H460 lung; 95.8% with HOP-92 NSCLC. Besides, the growth with A549/ATCC NSCLC was 98.9%; with 786-0 renal, 102%; in the test with COLO 205 colon, 112%; in the test with K-562 leukemia, 123%; with MDA-MB-231 breast, 103%; with RXF 393 renal, 90.2%. The growth with SF-295 CNS was 100%; with SF-539 CNS it was 108%; in the test on UACC-257 melanoma, 95.4%; in the test with M14 melanoma, 111%.

Turning to `O=C(O)C(Br)CBr` (stereo not drawn), the growth was 99.2% in the test on NCI-H23 lung; 103% in the test on NCI-H226 lung; 92.5% in the test with NCI-H322M lung; 101% with HOP-62 NSCLC; 102% with NCI-H460 lung; 75.9% in the test with NCI-H522 lung. For the same compound, the growth was 97.6% in the test with A549/ATCC NSCLC; 96.4% in the test with 786-0 renal; 111% in the test on COLO 205 colon; 106% in the test with DU-145 prostate; 104% in the test on K-562 leukemia; 126% in the test with MDA-MB-231 breast. Further, the growth in the test on SF-268 CNS was 103%; in the test on SF-295 CNS, 98.1%; in the test on SF-539 CNS, 98.5%; with UACC-257 melanoma, 97.7%; in the test on M14 melanoma it was 90.2%.

Regarding `COC1C(O)CC(OC2CC(Oc3cc4cc5c(c(O)c4c(O)c3C)C(=O)[C@@H](OC3CC(OC4CC(OC6CC(C)(O)C(OC(C)=O)C(C)O6)C(O)C(C)O4)C(O)C(C)O3)[C@H]([C@H](OC)C(=O)[C@@H](O)[C@@H](C)O)C5)OC(C)C2OC(C)=O)OC1C` (stereo partly drawn), the growth is -44.1% (active) in the test with NCI-H23 lung; -10.6% (active) with NCI-H226 lung; -2.53% (active) in the test with NCI-H322M lung; -25.7% (active) in the test with NCI-H460 lung; -19.7% (active) in the test on HOP-92 NSCLC; -50.6% (active) with NCI-H522 lung. Also, the growth was -64.2% (active) in the test on A549/ATCC NSCLC; 1.26% (active) with 786-0 renal; -57.6% (active) in the test on COLO 205 colon; -18.3% (active) in the test on DU-145 prostate; -14.9% (active) with K-562 leukemia; -91.6% (active) in the test with MALME-3M melanoma. Besides, the growth with MDA-MB-231 breast is -8.36% (active); in the test on RXF 393 renal it was -49.6% (active); in the test on SF-268 CNS it was -10.5% (active); in the test with SF-295 CNS it was -16.2% (active); in the test on SF-539 CNS, -73.9% (active); with UACC-257 melanoma, -31.7% (active). For the same compound, the growth in the test with M14 melanoma was -86.3% (active).

For the compound `CC[C@H](C)[C@H]1O[C@]2(C=C[C@@H]1C)C[C@@H]1C[C@@H](C/C=C(\C)[C@@H](O[C@H]3C[C@H](OC)[C@@H](O[C@H]4C[C@H](OC)[C@@H](NC)[C@H](C)O4)[C@H](C)O3)[C@@H](C)/C=C/C=C3\CO[C@@H]4[C@H](O)C(C)=C[C@@H](C(=O)O1)[C@]34O)O2`, the growth in the test with NCI-H23 lung was -68.8% (active); with NCI-H226 lung, -75.2% (active); in the test on NCI-H322M lung it was -22.3% (active); in the test with NCI-H460 lung it was -77.4% (active); in the test on HOP-92 NSCLC it was -33.8% (active); in the test with NCI-H522 lung it was -70.3% (active). For the same compound, the growth is -51.6% (active) in the test on A549/ATCC NSCLC; -88.4% (active) with 786-0 renal; -71.6% (active) in the test with COLO 205 colon; -85.2% (active) in the test on DU-145 prostate; -41.4% (active) in the test on K-562 leukemia; -67.2% (active) with MALME-3M melanoma. Besides, the growth in the test with MDA-MB-231 breast is -71.9% (active); in the test on RXF 393 renal, -88.4% (active); in the test on SF-268 CNS, -56% (active); with SF-295 CNS it was -65.6% (active); in the test with SF-539 CNS it was -79.7% (active); with UACC-257 melanoma, -56.7% (active). The growth in the test on M14 melanoma is -68.6% (active).

On to `CN(C)c1ccc(C=C2C(=O)NC(=O)NC2=O)cc1`, for which the growth in the test with NCI-H23 lung was 70.8%; with NCI-H226 lung, 97.6%; with NCI-H322M lung it was 123%; in the test with NCI-H460 lung, 102%; in the test on HOP-92 NSCLC, 86.8%; with NCI-H522 lung, 69.6%. For the same compound, the growth in the test on A549/ATCC NSCLC was 92.6%; in the test on 786-0 renal, 109%; in the test on COLO 205 colon it was 107%; in the test with DU-145 prostate, 102%; with K-562 leukemia, 109%; with MALME-3M melanoma, 96.4%. For the same compound, the growth in the test on MDA-MB-231 breast is 88.2%; in the test with RXF 393 renal, 94%; in the test with SF-268 CNS it was 93.5%; in the test with SF-295 CNS, 95.5%; in the test on SF-539 CNS, 96.7%; in the test with UACC-257 melanoma it was -19.7% (active). Also, the growth with M14 melanoma is 86.5%.
